Experimental data published in PubChem BioAssay (Tox21).
Results filed as inconclusive are left out. Active and inactive are the calls of the source. Unless noted, the call rests on the fitted dose curve; in most records, active means well fitted curve in the direction sought with a large enough effect in the repeat runs; inconclusive means weak or mixed curves; inactive means no such curve, though single readings can be large; an effect the other way counts as inactive or inconclusive.

How the values were obtained:
[1] = qHTS assay to identify small molecule agonists of the peroxisome proliferator-activated receptor delta (PPARd) signaling pathway - cell viability counter screen (AID 743211); further: on the % scale 0 is the no-effect control and ±100 the full control effect; nearly all actives have a fitted effect of over 55% in size
In short: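 Counter screen for cytotoxicity run in parallel with the PPARd reporter screen. Beta-lactamase reporter HEK293H cells exposed to compounds 17 h; ATP-based CellTiter-Glo luminescence quantified viability.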

[2] = biological target: Peroxisome proliferator-activated receptor delta (Homo sapiens) (UniProt Q03181); experiment: qHTS assay to identify small molecule agonists of the peroxisome proliferator-activated receptor delta (PPARd) signaling pathway (AID 743212; calls by dose curve; further: on the % scale 0 is the no-effect control and ±100 the full control effect)
In short: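 GeneBLAzer PPARd UAS-bla HEK293H cells (beta-lactamase reporter under UAS control), plated and rested 5 h at 37 C, then exposed to compounds in DMSO at 37 C; LiveBLAzer B/G FRET substrate added, 2 h room temperature, fluorescence read.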

[3] = qHTS assay to identify small molecule antagonists of the peroxisome proliferator-activated receptor delta (PPARd) signaling pathway - cell viability counter screen (AID 743213); further: on the % scale 0 is the no-effect control and ±100 the full control effect; nearly all actives have a fitted effect of over 50% in size
In short: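 Viability counter-screen, qHTS format: PPARd-bla HEK293H, L165041 300 nM final, 17 h compound exposure at 37 C, CellTiter-Glo luminescence after 30 min RT.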

[4] = biological target: Peroxisome proliferator-activated receptor delta (Homo sapiens) (UniProt Q03181); experiment: qHTS assay to identify small molecule antagonists of the peroxisome proliferator-activated receptor delta (PPARd) signaling pathway (AID 743215; active means well fitted inhibition curve with a large enough effect in the signal ratio in the repeat runs, not every such curve was filed as active; the % refers to the signal ratio;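 further: cells stimulated with agonist L165041 at 300 nM final during compound exposure; series mostly up to about 62 µM; on the % scale 0 is the no-effect control and ±100 the full control effect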)
In short: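 With L165041 present at 300 nM final, compounds were incubated 17 h at 37 C on PPARd UAS-bla HEK293H cells. A FRET-based beta-lactamase substrate was then applied for 2 h at room temperature and fluorescence intensity recorded.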

[5] = biological target: Bile acid receptor (Homo sapiens) (UniProt Q96RI1); experiment: qHTS assay to identify small molecule antagonists of the farnesoid-X-receptor (FXR) signaling pathway (AID 743217; active means well fitted inhibition curve with a large enough effect in the signal ratio in the repeat runs, not every such curve was filed as active; the % refers to the signal ratio; further: on the % scale 0 is the no-effect control and ±100 the full control effect)
In short: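 In this cell-based antagonist screen, inhibition of CDCA-driven (50 uM final) UAS-beta-lactamase expression in HEK 293T cells was measured by FRET fluorescence following 16 h compound exposure at 37 °C.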

[6] = qHTS assay to identify small molecule agonists of the farnesoid-X-receptor (FXR) signaling pathway - cell viability counter screen (AID 743218); further: on the % scale 0 is the no-effect control and ±100 the full control effect; nearly all actives have a fitted effect of over 45% in size
In short: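 After 16 h at 37 C with test compounds, FXR-bla HEK 293T cells were given LiveBLAzer B/G substrate for 2 h at RT and then CellTiter-Glo; luminescence was taken after 30 min.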

[7] = biological target: Bile acid receptor (Homo sapiens) (UniProt Q96RI1); experiment: qHTS assay to identify small molecule agonists of the farnesoid-X-receptor (FXR) signaling pathway (AID 743220; active means well fitted activation curve with a large enough effect in the signal ratio in the repeat runs, not every such curve was filed as active; the % refers to the signal ratio; further: on the % scale 0 is the no-effect control and ±100 the full control effect)
In short: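 Beta-lactamase reporter under UAS control in GeneBLAzer FXR HEK 293T cells (5000/well) measured with LiveBLAzer FRET substrate after 2 h at room temperature. Compound exposure lasted 16 h at 37C.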

[8] = qHTS assay to identify small molecule antagonists of the farnesoid-X-receptor (FXR) signaling pathway - cell viability counter screen (AID 743221; active means well fitted cell-killing curve with a large enough effect in the repeat runs, not every such curve was filed as active; further: on the % scale 0 is the no-effect control and ±100 the full control effect; nearly all actives have a fitted effect of over 50% in size)
In short: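 Multiplexed counter screen: viability of FXR-bla HEK 293T cells under agonist stimulation by chenodeoxycholic acid (50 uM, final) and test compound for 16 h at 37 C, measured by CellTiter-Glo luminescence in the reporter wells.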

[9] = biological target: Vitamin D3 receptor (Homo sapiens) (UniProt P11473); experiment: qHTS assay to identify small molecule agonists of the vitamin D receptor (VDR) signaling pathway (AID 743222; calls by dose curve; further: on the % scale 0 is the no-effect control and ±100 the full control effect)
In short: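 VDR-bla cells were seeded, left 4 h, treated with compounds in DMSO for 16 h, incubated 2 h at RT with B/G FRET substrate, and read for fluorescence.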

[10] = biological target: Vitamin D3 receptor (Homo sapiens) (UniProt P11473); experiment: qHTS assay to identify small molecule antagonists of the vitamin D receptor (VDR) signaling pathway (AID 743223; active means well fitted inhibition curve with a large enough effect in the signal ratio in the repeat runs, not every such curve was filed as active; the % refers to the signal ratio; further: on the % scale 0 is the no-effect control and ±100 the full control effect)
In short: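 Cells carrying a VDR-driven beta-lactamase reporter (VDR-bla) were co-treated with compound and 3 nM final 1alpha,25-dihydroxyvitamin D3 for 16 h at 37C; reporter activity was measured as FRET substrate fluorescence after 2 h at room temperature.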

[11] = qHTS assay to identify small molecule agonists of the vitamin D receptor (VDR) signaling pathway - cell viability counter screen (AID 743224); further: series mostly up to about 63 µM; on the % scale 0 is the no-effect control and ±100 the full control effect; nearly all actives have a fitted effect of over 50% in size
In short: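 Here cell health was gauged by luminescent ATP detection (CellTiter-Glo, 30 min RT) in VDR-bla cells that had been incubated with test compounds for 16 h at 37C and 5% CO2.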

[12] = qHTS assay to identify small molecule antagonists of the vitamin D receptor (VDR) signaling pathway - cell viability counter screen (AID 743225); further: on the % scale 0 is the no-effect control and ±100 the full control effect; nearly all actives have a fitted effect of over 50% in size
In short: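 HEK293T VDR-bla; cpd + 1a,25-(OH)2D3 3 nM final, 16 h 37C/5% CO2; B/G FRET substrate 2 h RT; then CellTiter-Glo 30 min RT, luminescence.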

[13] = qHTS assay to identify small molecule agonists of the NFkB signaling pathway (AID 1159509; active means well fitted curve in the direction sought with a large enough effect in the signal ratio in the repeat runs, not every such curve was filed as active; the % refers to the signal ratio)
In short: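 After overnight attachment, reporter cells received test compounds, DMSO or positive controls and were incubated 5 hr at 37 C. FRET substrate was then added for 1.5 hr at room temperature before dual-emission fluorescence reading.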

[14] = qHTS assay to identify small molecule agonists of the NFkB signaling pathway - cell viability counter screen (AID 1159515; calls by dose curve; further: series mostly up to about 61 µM; on the % scale 0 is the no-effect control and ±100 the full control effect; nearly all actives have a fitted effect of over 55% in size)
In short: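 5 hr compound treatment of NFkB-bla ME-180 cells (2,000/well, seeded overnight beforehand), followed by reporter substrate for 1.5 hr. CellTiter-Glo added afterward; luminescence after 30 min RT.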

[15] = qHTS assay to identify small molecule agonists of the endoplasmic reticulum stress response signaling pathway - cell viability counter screen (AID 1159517; calls by dose curve)
In short: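 Luminescence readout: CellTiter-Glo, 30 min RT, same wells as the ESRE-bla reporter read. HeLa ESRE-bla, 1,500 cells/well, o/n 37 C; cpd 5 hr 37 C/5% CO2.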

[16] = qHTS assay to identify small molecule antagonists of the retinoid-related orphan receptor gamma (ROR-gamma) signaling pathway - cell viability counter screen (AID 1159520)
In short: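 Tet-on ROR gamma CHO cells (1,000/well) were plated 4 hr, given compounds in DMSO for 2 hr at 37 C, then induced with 1 uM final doxycycline for 16 hr. Viability was read as ATP by CellTiter-Glo luminescence after 30 min.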

[17] = qHTS assay to identify small molecule agonists of the AP-1 signaling pathway - cell viability counter screen (AID 1159525; calls by dose curve; further: nearly all actives have a fitted effect of over 55% in size)
In short: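 ME-180 AP-1-bla, 2500 cells/well, Opti-MEM + 0.5% dialyzed FBS; overnight 37 °C; cpd 15-pt titration, 5 h 37 °C; CellTiter-Glo 30 min RT; luminescence read; normalised to TOAB and DMSO controls.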

[18] = qHTS assay to identify small molecule agonists of the AP-1 signaling pathway (AID 1159526; calls by dose curve; further: on the % scale 0 is the no-effect control and ±100 the full control effect)
[19] = biological target: Nuclear receptor ROR-gamma (Homo sapiens) (UniProt P51449); experiment: qHTS assay to identify small molecule antagonists of the retinoid-related orphan receptor gamma (ROR-gamma) signaling pathway (AID 1159521)
In short: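 Cells were plated, rested 4 h at 37 C, exposed to compounds for 2 h, then given 1 uM final doxycycline hyclate to induce RORγ expression. After 16 h, ONE-Glo luminescence from the ROR response element reporter was measured.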

[20] = qHTS assay to identify small molecule agonists of the endoplasmic reticulum stress response signaling pathway (AID 1159516; active means well fitted activation curve with a large enough effect in the signal ratio in the repeat runs, not every such curve was filed as active; the % refers to the signal ratio; further: on the % scale 0 is the no-effect control and ±100 the full control effect)
In short: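 Reporter HeLa cells (ESRE-beta-lactamase) underwent 5 hr compound incubation at 37 C and 5% CO2 in quantitative HTS format. Detection followed 2 hr of FRET substrate loading at room temperature.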

Bile acid receptor (Homo sapiens), sequence (Q96RI1 whole entry, looked up): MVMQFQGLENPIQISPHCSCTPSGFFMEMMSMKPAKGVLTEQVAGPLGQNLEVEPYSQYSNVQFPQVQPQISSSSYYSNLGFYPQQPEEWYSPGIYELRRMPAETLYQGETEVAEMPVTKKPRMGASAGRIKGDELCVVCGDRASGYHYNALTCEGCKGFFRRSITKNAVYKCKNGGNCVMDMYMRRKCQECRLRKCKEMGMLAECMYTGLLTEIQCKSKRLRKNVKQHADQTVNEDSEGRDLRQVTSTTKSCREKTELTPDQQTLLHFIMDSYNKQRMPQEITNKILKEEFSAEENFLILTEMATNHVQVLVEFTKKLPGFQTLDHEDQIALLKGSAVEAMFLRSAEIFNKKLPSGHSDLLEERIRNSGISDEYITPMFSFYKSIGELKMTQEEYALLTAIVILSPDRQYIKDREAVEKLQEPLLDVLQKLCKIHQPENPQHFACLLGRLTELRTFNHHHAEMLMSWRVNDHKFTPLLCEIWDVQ
Peroxisome proliferator-activated receptor delta (Homo sapiens), sequence (Q03181 whole entry, looked up): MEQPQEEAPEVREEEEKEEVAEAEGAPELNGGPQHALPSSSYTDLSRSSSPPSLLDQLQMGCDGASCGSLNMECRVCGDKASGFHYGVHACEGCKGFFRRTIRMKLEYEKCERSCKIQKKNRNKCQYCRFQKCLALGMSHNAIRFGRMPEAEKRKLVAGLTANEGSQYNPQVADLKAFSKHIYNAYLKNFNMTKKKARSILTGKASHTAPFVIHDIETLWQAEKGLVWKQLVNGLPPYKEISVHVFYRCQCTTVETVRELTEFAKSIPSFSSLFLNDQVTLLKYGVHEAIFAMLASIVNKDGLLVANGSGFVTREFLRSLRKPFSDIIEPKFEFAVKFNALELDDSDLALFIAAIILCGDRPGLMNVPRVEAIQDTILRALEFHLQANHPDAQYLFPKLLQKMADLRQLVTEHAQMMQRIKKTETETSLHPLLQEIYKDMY
Vitamin D3 receptor (Homo sapiens), sequence (P11473 whole entry, looked up): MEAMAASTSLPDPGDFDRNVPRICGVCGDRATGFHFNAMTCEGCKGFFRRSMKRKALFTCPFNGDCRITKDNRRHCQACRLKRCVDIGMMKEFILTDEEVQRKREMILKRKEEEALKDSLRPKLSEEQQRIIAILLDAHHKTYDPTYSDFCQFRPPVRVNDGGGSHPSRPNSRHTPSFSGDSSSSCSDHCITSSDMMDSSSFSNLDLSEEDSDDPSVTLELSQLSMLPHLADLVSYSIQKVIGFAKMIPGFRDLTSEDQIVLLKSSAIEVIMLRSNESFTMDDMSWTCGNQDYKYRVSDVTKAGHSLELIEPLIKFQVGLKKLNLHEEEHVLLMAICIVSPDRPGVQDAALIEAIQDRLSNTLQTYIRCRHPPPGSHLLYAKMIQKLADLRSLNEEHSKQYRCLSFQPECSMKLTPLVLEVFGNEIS

O=C(O)C(=O)Nc1cccc(-c2nn[nH]n2)c1
inactive: outcome [1] | outcome [2] | outcome [3] | outcome [4] | outcome [5] | Potency [6] | outcome [7] | outcome [8] | outcome [9] | outcome [10] | outcome [11] | outcome [12] | outcome [13] | outcome [14] | outcome [15] | outcome [16] | outcome [17] | outcome [18]

Cc1cccc(Nc2ccncc2S(=O)(=O)NC(=O)NC(C)C)c1
inactive: outcome [1] | outcome [2] | outcome [3] | outcome [4] | outcome [5] | outcome [8] | outcome [9] | outcome [10] | outcome [11] | outcome [12] | outcome [13] | outcome [14] | outcome [15] | outcome [16] | outcome [19] | outcome [17] | outcome [18]

CCN(Cc1cccc(S(=O)(=O)O)c1)c1ccccc1
inactive: outcome [1] | outcome [3] | outcome [5] | Potency [6] | outcome [7] | outcome [8] | outcome [9] | outcome [10] | outcome [11] | outcome [12] | outcome [13] | outcome [14] | outcome [15] | outcome [16] | outcome [19] | outcome [17] | outcome [18]

COc1ccc(/C=N/NC(=O)c2ccncc2)cc1OC
inactive: outcome [1] | outcome [2] | outcome [3] | outcome [4] | Potency [6] | outcome [8] | outcome [11] | outcome [12] | outcome [13] | outcome [14] | outcome [15] | outcome [16] | outcome [19] | outcome [17] | outcome [18]

Nc1ccc(/C=C/c2ccc(N)cc2S(=O)(=O)O)c(S(=O)(=O)O)c1
inactive: activity change, negative = cytotoxicity [1] 4.06% [at 0.55 µM] | activation [2] -0.496% [at 0.55 µM] | viability change, negative = cytotoxic [3] -6.12% [at 0.575 µM] | ratio activity, negative = inhibition [4] -1.73% [at 0.575 µM] | activity change, negative = inhibition [5] 3.76% [at 0.55 µM] | viability change, negative = cytotoxic [6] 14.9% [at 0.55 µM] | activity change, negative = cytotoxicity [8] 5.38% [at 0.55 µM] | activation [9] 1.93% [at 0.554 µM] | activity change, negative = inhibition [10] 0.787% [at 0.628 µM] | activity change, negative = cytotoxicity [11] 8.54% [at 0.55 µM] | viability change, negative = cytotoxic [12] 9.91% [at 0.628 µM] | activation [13] 0.561% [at 0.628 µM] | activity, negative = cytotoxic [14] 1.66% [at 0.628 µM] | activity change, negative = cytotoxicity [15] 9.94% [at 0.628 µM] | activity, negative = cytotoxicity [16] -1.32% [at 0.349 µM] | viability change, negative = cytotoxic [17] 6.31% [at 0.29 µM] | activation [18] -7.74% [at 0.29 µM]

CC(C)COC(=O)CC(C(=O)OCC(C)C)S(=O)(=O)O (configuration not stated)
inactive: outcome [1] | outcome [2] | outcome [3] | Potency [6] | outcome [8] | outcome [9] | outcome [11] | outcome [12] | outcome [13] | outcome [14] | outcome [15] | outcome [16] | outcome [17] | outcome [18]

CCCCC(=O)N(C)C
inactive: outcome [1] | outcome [2] | outcome [3] | outcome [4] | Potency [6] | outcome [8] | outcome [9] | outcome [10] | outcome [11] | outcome [12] | outcome [13] | outcome [14] | outcome [15] | outcome [16] | outcome [17] | outcome [18]

CC(=O)Nc1ccc(C)cc1
inactive: outcome [1] | outcome [2] | outcome [3] | outcome [4] | Potency [6] | outcome [8] | outcome [9] | outcome [10] | outcome [11] | outcome [13] | outcome [14] | outcome [15] | outcome [19] | outcome [17] | outcome [18]

CCN1CN(CC)CN(CC)C1
inactive: outcome [2] | outcome [3] | outcome [4] | outcome [5] | Potency [6] | outcome [7] | outcome [8] | outcome [11] | outcome [12] | outcome [13] | outcome [14] | outcome [15] | outcome [18]

Nc1cc(C(=O)O)ccc1Cl
inactive: outcome [1] | outcome [2] | outcome [3] | outcome [4] | outcome [5] | Potency [6] | outcome [8] | outcome [9] | outcome [10] | outcome [11] | outcome [12] | outcome [13] | outcome [14] | outcome [20] | outcome [17] | outcome [18]

CNC(=O)C(c1ccccc1)c1ccccc1
inactive: outcome [1] | outcome [2] | Potency [6] | outcome [8] | outcome [9] | outcome [10] | outcome [11] | outcome [12] | outcome [13] | outcome [14] | outcome [15] | outcome [19] | outcome [17] | outcome [18]

COc1cc(C=O)ccc1OC(=O)C(C)C
inactive: outcome [1] | outcome [2] | outcome [3] | outcome [4] | Potency [6] | outcome [8] | outcome [9] | outcome [11] | outcome [12] | outcome [13] | outcome [14] | outcome [15] | outcome [16] | outcome [19] | outcome [17] | outcome [18]

Cc1nc(C)nc(N2C[C@@H](C)N(c3ccnc([C@@H](C)O)n3)[C@@H](C)C2)n1
inactive: outcome [1] | outcome [3] | outcome [5] | Potency [6] | outcome [7] | outcome [8] | outcome [9] | outcome [10] | outcome [11] | outcome [12] | outcome [13] | outcome [14] | outcome [15] | outcome [16] | outcome [19] | outcome [18]

C=CCCCCCCCCCCC
inactive: activity change, negative = cytotoxicity [1] -1.9% [at 5.95 µM] | activation [2] -5.08% [at 5.95 µM] | ratio activity, negative = inhibition [4] 0.24% [at 6.26 µM] | viability change, negative = cytotoxic [6] 33.3% [at 5.95 µM] | activity change, negative = cytotoxicity [8] 11.4% [at 5.95 µM] | activation [9] -2.3% [at 6.01 µM] | activity change, negative = inhibition [10] 4.12% [at 6.95 µM] | activity change, negative = cytotoxicity [11] -9.89% [at 5.95 µM] | viability change, negative = cytotoxic [12] 5.49% [at 6.95 µM] | activation [13] 0.0657% [at 6.95 µM] | activity, negative = cytotoxic [14] -9.69% [at 6.95 µM] | activation [20] -5.43% [at 6.95 µM] | activity change, negative = inhibition [19] -1.42% [at 8.39 µM] | viability change, negative = cytotoxic [17] 9.65% [at 6.97 µM] | activation [18] -2.43% [at 6.97 µM]

Cc1ccccc1C(=O)N1CC/C(=N\OS(=O)(=O)O)c2ccc(Cl)cc21
inactive: outcome [1] | outcome [2] | outcome [3] | outcome [4] | Potency [6] | outcome [8] | outcome [9] | outcome [11] | outcome [12] | outcome [13] | outcome [19] | outcome [17] | outcome [18]
